# Results taken from the supplement of paper PMC8728848.
# Shown is part of a subset that was picked to be rich in the strongest signals.
# B1: truncCC1G-10077 (Coprinopsis cinerea) (protein)
# chain: MHHHHHHHHPLPSPGPGWVLIQNGGTGKFLCSTPSGDIGTADGPETVYDYSVQWRFIQREYTGVYHVVNRATGAYLRQIGTSMPSIGLAEENDDELKDWWMLETYDNSEIGLASIISRWTGNVLDHYGGVSVQALDNNTENSYRSWAIIPARDWLTSFSLVNGQGGLCLAAQYAREETRLSTTANVNDFHAQWVFRKPSGSSGYTIQNKYNNHYVGGTSARWELVVCCNKYFGIRNTSTQKYLAIEDGQVTFQDQDMTDRKQCWELCSGRATDTSGNDYDLIYMDDDLLEVMIPWVGDKQGDLKHYIEKRATKKPPKDKGGWQLPAAGLIKKPKFNDIRQLLQELIEQWEWDVVNEEREQIQTLVSIDEAEARRLLGRRPHPDIVAAYQRSRSSTLFRIDRQGYFNIAGDRYVNIQGQYGDDSYFHIALPVGVRFGREQIRRFLRDSLDRSTSVTITPTTCKPPSGGPDYNRDPDSDGDNSWIKWTIAVVGTSAIKHSEL
# Key:
# Assay in all cases: glycan array binding signal (z-score within array); higher = stronger binding
# Conditions in all cases: glycan notation: IUPAC condensed, linker removed
# [1] = target: Fuc(a1-2)Gal(b1-3)GlcNAc(b1-2)Man(a1-3)[Fuc(a1-2)Gal(b1-3)GlcNAc(b1-2)Man(a1-6)]Man(b1-4)GlcNAc(b1-4)GlcNAc
# Outline: (§1)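 Glycan array binding is given as a within-array Z-score, which can be read as non-binding when negative. The arrays, 3228 of them, came from the Consortium for Functional Glycomics database and were retained only where the protein sequence was available. Z-scores were averaged across arrays of the same protein sequence at different concentrations or buffers and across linkers.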
# Fuc(a1-2)Gal(b1-4)Glc = target: Fuc(a1-2)Gal(b1-4)Glc
# Outline: as §1
# [2] = target: Fuc(a1-2)Gal(b1-4)GlcNAc(b1-3)[Fuc(a1-2)Gal(b1-4)GlcNAc(b1-6)]GalNAc
# Outline: as §1
# [3] = target: Fuc(a1-2)Gal6S(b1-3)GlcNAc6S
# Outline: as §1
# [4] = target: Fuc(a1-2)[Gal(a1-3)]Gal(b1-4)[Fuc(a1-3)]GlcNAc
# Outline: as §1
# [5] = target: Fuc(a1-2)[GalNAc(a1-3)]Gal(b1-3)GlcNAc(b1-3)GalNAc
# Outline: as §1
# [6] = target: Fuc(a1-2)[GalNAc(a1-3)]Gal(b1-4)Glc
# Outline: as §1
# [7] = target: Fuc(a1-2)[GalNAc(a1-4)]Gal(b1-4)GlcNAc
# Outline: as §1
# [8] = target: Fuc(a1-3)[Gal(b1-4)]GlcNAc(b1-6)GalNAc
# Outline: as §1
# [9] = target: Gal(b1-4)GlcNAc(b1-2)Man(a1-3)[Gal(b1-4)GlcNAc(b1-2)Man(a1-6)]Man(b1-4)GlcNAc(b1-4)[Fuc(a1-6)]GlcNAc
# Outline: as §1
# [10] = target: Gal(b1-4)GlcNAc(b1-2)Man(a1-3)[GlcNAc(b1-4)][Gal(b1-4)GlcNAc(b1-2)Man(a1-6)]Man(b1-4)GlcNAc(b1-4)GlcNAc
# Outline: as §1
# [11] = target: Gal(b1-4)GlcNAc(b1-2)[Gal(b1-4)GlcNAc(b1-6)]Man(a1-6)[GlcNAc(b1-4)][Gal(b1-4)GlcNAc(b1-2)Man(a1-3)]Man(b1-4)GlcNAc(b1-4)GlcNAc
# Outline: as §1
# [12] = target: Gal(b1-4)GlcNAc(b1-3)Gal(b1-4)GlcNAc(b1-2)[Gal(b1-4)GlcNAc(b1-3)Gal(b1-4)GlcNAc(b1-6)]Man(a1-6)[Gal(b1-4)GlcNAc(b1-3)Gal(b1-4)GlcNAc(b1-2)Man(a1-3)]Man(b1-4)GlcNAc(b1-4)GlcNAc
# Outline: as §1
# [13] = target: Gal(b1-4)GlcNAc(b1-3)Gal(b1-4)GlcNAc(b1-3)Gal(b1-4)GlcNAc
# Outline: as §1
# [14] = target: Gal(b1-4)GlcNAc(b1-3)Gal(b1-4)GlcNAc(b1-3)Gal(b1-4)GlcNAc(b1-3)Gal(b1-4)GlcNAc(b1-2)Man(a1-3)[Gal(b1-4)GlcNAc(b1-3)Gal(b1-4)GlcNAc(b1-3)Gal(b1-4)GlcNAc(b1-3)Gal(b1-4)GlcNAc(b1-2)Man(a1-6)]Man(b1-4)GlcNAc(b1-4)[Fuc(a1-6)]GlcNAc
# Outline: as §1
# [15] = target: Gal(b1-4)GlcNAc(b1-3)[Gal(b1-4)GlcNAc(b1-6)]Gal(b1-4)GlcNAc
# Outline: as §1
# [16] = target: Gal(b1-4)GlcNAc(b1-3)[GlcNAc(b1-6)]Gal(b1-4)GlcNAc
# Outline: as §1
# [17] = target: GalNAc(b1-3)Gal(a1-4)Gal(b1-4)GlcNAc
# Outline: as §1
# GlcA(b1-6)Gal = target: GlcA(b1-6)Gal
# Outline: as §1
# [18] = target: GlcNAc(b1-3)Gal(b1-3)GalNAc
# Outline: as §1
# [19] = target: GlcNAc(b1-3)Gal(b1-4)GlcNAc(b1-3)Gal(b1-4)GlcNAc(b1-2)Man(a1-3)[GlcNAc(b1-3)Gal(b1-4)GlcNAc(b1-3)Gal(b1-4)GlcNAc(b1-2)Man(a1-6)]Man(b1-4)GlcNAc(b1-4)GlcNAc
# Outline: as §1
# [20] = target: GlcNAc(b1-3)Gal(b1-4)GlcNAc(b1-3)Gal(b1-4)GlcNAc(b1-3)Gal(b1-4)GlcNAc(b1-2)[GlcNAc(b1-3)Gal(b1-4)GlcNAc(b1-3)Gal(b1-4)GlcNAc(b1-3)Gal(b1-4)GlcNAc(b1-6)]Man(a1-6)[GlcNAc(b1-3)Gal(b1-4)GlcNAc(b1-3)Gal(b1-4)GlcNAc(b1-3)Gal(b1-4)GlcNAc(b1-2)Man(a1-3)]Man(b1-4)GlcNAc(b1-4)[Fuc(a1-6)]GlcNAc
# Outline: as §1
# [21] = target: GlcNAc(b1-4)GlcNAc(b1-4)GlcNAc(b1-4)GlcNAc(b1-4)GlcNAc(b1-4)GlcNAc
# Outline: as §1
# [22] = target: Man(a1-3)[Man(a1-6)]Man(a1-6)[Man(a1-3)]Man
# Outline: as §1
# [23] = target: Neu5Ac(a2-3)Gal(b1-4)GlcNAc(b1-2)Man
# Outline: as §1
# [24] = target: Neu5Ac(a2-3)Gal(b1-4)GlcNAc(b1-3)Gal(b1-3)GlcNAc
# Outline: as §1
# [25] = target: Neu5Ac(a2-3)Gal(b1-4)GlcNAc(b1-3)Gal(b1-4)GlcNAc(b1-3)Gal(b1-4)GlcNAc
# Outline: as §1
# [26] = target: Neu5Ac(a2-3)Gal(b1-4)GlcNAc(b1-3)Gal(b1-4)GlcNAc(b1-3)GalNAc
# Outline: as §1
# [27] = target: Neu5Ac(a2-3)Gal(b1-4)[Fuc(a1-3)]GlcNAc(b1-6)[Neu5Ac(a2-3)Gal(b1-3)]GalNAc
# Outline: as §1
# [28] = target: Neu5Ac(a2-6)Gal(b1-4)GlcNAc(b1-3)Gal(b1-4)GlcNAc(b1-6)[Gal(b1-3)]GalNAc
# Outline: as §1
# [29] = target: Neu5Ac(a2-6)Gal(b1-4)GlcNAc(b1-6)GalNAc
# Outline: as §1
# [30] = target: Neu5Ac(a2-8)Neu5Ac(a2-8)Neu5Ac(a2-3)Gal(b1-4)Glc
# Outline: as §1
# [31] = target: Neu5Ac(b2-6)Gal(b1-4)GlcNAc
# Outline: as §1
# [32] = target: Neu5Ac9Ac(a2-3)Gal(b1-3)GlcNAc
# Outline: as §1
# [33] = target: Neu5Gc(a2-3)Gal(b1-4)[Fuc(a1-3)]GlcNAc
# Outline: as §1
# Neu5Gc(a2-6)GalNAc = target: Neu5Gc(a2-6)GalNAc
# Outline: as §1
binder,measurement,setting,value
B1,glycan array binding signal (z-score),[1],3.72
same,glycan array binding signal (z-score),Fuc(a1-2)Gal(b1-4)Glc,-0.216
same,glycan array binding signal (z-score),[2],2.81
same,glycan array binding signal (z-score),[3],0.519
same,glycan array binding signal (z-score),[4],1.66
same,glycan array binding signal (z-score),[5],3.65
same,glycan array binding signal (z-score),[6],-0.829
same,glycan array binding signal (z-score),[7],-0.664
same,glycan array binding signal (z-score),[8],3.46
same,glycan array binding signal (z-score),[9],3.13
same,glycan array binding signal (z-score),[10],0.359
same,glycan array binding signal (z-score),[11],-0.119
same,glycan array binding signal (z-score),[12],3.74
same,glycan array binding signal (z-score),[13],-0.532
same,glycan array binding signal (z-score),[14],0.374
same,glycan array binding signal (z-score),[15],-0.821
same,glycan array binding signal (z-score),[16],-1.04
same,glycan array binding signal (z-score),[17],-0.242
same,glycan array binding signal (z-score),GlcA(b1-6)Gal,4.61
same,glycan array binding signal (z-score),[18],-0.15
same,glycan array binding signal (z-score),[19],1.17
same,glycan array binding signal (z-score),[20],0.218
same,glycan array binding signal (z-score),[21],-0.144
same,glycan array binding signal (z-score),[22],0.384
same,glycan array binding signal (z-score),[23],2.91
same,glycan array binding signal (z-score),[24],-0.855
same,glycan array binding signal (z-score),[25],-1.07
same,glycan array binding signal (z-score),[26],0.244
same,glycan array binding signal (z-score),[27],3.72
same,glycan array binding signal (z-score),[28],0.521
same,glycan array binding signal (z-score),[29],3.21
same,glycan array binding signal (z-score),[30],0.249
same,glycan array binding signal (z-score),[31],-1.25
same,glycan array binding signal (z-score),[32],-1.02
same,glycan array binding signal (z-score),[33],3.02
same,glycan array binding signal (z-score),Neu5Gc(a2-6)GalNAc,-0.873
